Screening results as filed in PubChem.
Rab9 prom act: activators of Rab9 promoter; hit rate 2.8% among 320,000; Potency, µM (series often up to 9.22 µM), most hits filed as activators; Huh7 Rab9 promoter-luciferase reporter, luminescence, 24 h; also: nearly all actives have a fitted effect of over 60% in size
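Huh7 cells stably carrying Rab9 promoter–luciferase reporter, plated 1500 cells/well, compound added after 2 h and incubated 24 h at 37 °C; luciferase luminescence then read after 10 min with detection reagent.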
FLuc counter: firefly luciferase modulation, counter-screen for miR-21 project | Potency, µM (titrated, usually from 57.5 µM), most hits filed as inhibitors | purified FLuc, Km substrates, luminescence inhibition | P08659 | hit rate 6.9% among 360,000; also: nearly all actives have a fitted effect of over 55% in size
Target sequence (P08659 whole entry, looked up): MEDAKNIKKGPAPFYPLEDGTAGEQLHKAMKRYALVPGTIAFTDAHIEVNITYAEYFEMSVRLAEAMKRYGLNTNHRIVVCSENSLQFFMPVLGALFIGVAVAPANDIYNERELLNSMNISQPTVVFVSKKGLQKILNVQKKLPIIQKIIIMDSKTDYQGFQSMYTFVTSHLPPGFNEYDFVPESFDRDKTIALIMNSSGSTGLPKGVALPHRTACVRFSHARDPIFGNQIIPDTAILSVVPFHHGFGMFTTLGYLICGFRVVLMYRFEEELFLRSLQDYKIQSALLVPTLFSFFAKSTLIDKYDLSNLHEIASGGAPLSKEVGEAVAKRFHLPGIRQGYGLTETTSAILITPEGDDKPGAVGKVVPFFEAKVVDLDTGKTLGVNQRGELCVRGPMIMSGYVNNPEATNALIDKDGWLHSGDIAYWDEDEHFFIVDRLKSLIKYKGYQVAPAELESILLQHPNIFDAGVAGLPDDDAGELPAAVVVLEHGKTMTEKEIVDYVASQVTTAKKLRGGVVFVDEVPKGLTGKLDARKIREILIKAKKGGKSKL
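Biochemical qHTS of compounds, final roughly 60 µM downward over six points, against 10 nM purified firefly luciferase using Km concentrations of substrates (10 uM D-luciferin, 10 uM ATP) in Tris acetate pH 7.5 buffer; luminescence output.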
NPC1 promoter act: activates the NPC1 promoter. hit rate 2.4% among 320,000. Potency, µM (doses to about 9.22 µM), actives largely listed as activators. Huh7 NPC1 promoter luciferase reporter, 24 h; also: nearly all actives have a fitted effect of over 60% in size
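Readout is luciferase luminescence, reflecting NPC1 promoter activation in stably transfected Huh7 cells after 24 h compound exposure at 37 °C in reduced-serum medium with 10% FBS.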
SMN2 splice up: increases expression of the SMN2 splice variant | HEK293 SMN2-luciferase splicing reporter, luminescence, 30-36 h | Potency, µM (top dose mostly 46.1 µM), most hits filed as activators | hit rate 2.8% among 210,000; also: nearly all actives have a fitted effect of over 55% in size
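HEK293 cells carry an SMN2 […]–luciferase reporter in which exon 7 inclusion puts luciferase in frame. Cells were plated 10-12 h before compound addition, then incubated 30-36 h at 37C. ONE-Glo luminescence was read; sodium butyrate at 4.5 mM final served as control.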
ELG1 genotoxic: induces genotoxicity in HEK293T cells with luciferase-tagged ELG1. HEK293T ELG1-luciferase reporter, luminescence, 16 h. Potency, µM (highest dose often 46 µM), usual class: activators. hit rate 1.3% among 330,000; also: nearly all actives have a fitted effect of over 60% in size
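After overnight (16 hr) compound treatment at 37 °C, ELG1-luciferase HEK293T cells were lysed with ONE-Glo; luminescence quantified 30 min later at room temperature.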
KinaseGlo FLuc: blocks Kinase-Glo luciferase, a counter-screen artifact; Q27757; Kinase-Glo luciferase, ATP luminescence, 8 min; Potency, µM (series often up to 38.3 µM), most hits filed as inhibitors; hit rate 0.28% among 200,000; AID 1379; also: nearly all actives have a fitted effect of over 60% in size
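Light output from Kinase-Glo luciferase with luciferin and 10 uM ATP in 50 mM imidazole pH 7.2, KCl, MgCl2, Tween 20, BSA; compound pin-delivered, 8-min ambient incubation, then luminescence read.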
Numbers stand for hits; - = inactive; ? = inconclusive; . = not tested or not shown; [ ] = another dose, or the depositor's remark. Only some compounds are listed: those with a hit (about 7.5% of all), similar ones and a draw of the others. Calls follow the shape of the dose curve; as a rule, active = well fitted curve in the direction sought with a large enough effect; inconclusive = small, poorly fitted or top-dose-only effect, or another doubt; inactive = no such curve, though single readings can be large; an effect the other way counts as inactive or inconclusive.

SMILES	Rab9 prom act	FLuc counter	NPC1 promoter act	SMN2 splice up	ELG1 genotoxic	KinaseGlo FLuc
CCN(CC)c1ccc2nc3ccc(N)cc3[n+](-c3ccccc3)c2c1	-	13.5µM	-	.	-	.
Cc1ccc(-c2nc(C#N)c(N3CCC(C)CC3)o2)cc1	0.1µM	?	?	.	-	.
COc1ccccc1CNC(=O)C/C(C)=N/NC(=O)COc1ccc(C)cc1Br	-	-	-	-	-	-
CCS(=O)(=O)C1=NN2C(=N)/C(=C\c3ccc(SCc4ccco4)o3)C(=O)N=C2S1	-	?	-	-	-	-
CC(C)Cc1nnc(NC(=O)C2=COCCO2)s1	?	17µM	?	.	?	.
COc1cccc(NC(=O)N(Cc2c[nH]c3ccccc23)C2CCCCC2)c1	.	-	.	-	.	.
O=c1[nH]c(-c2ccccn2)nc2ccccc12	?	24µM	?	.	?	.
Cc1cc(C(=O)Nc2sc3c(c2C#N)CCC(C)C3)cs1 (stereo not given)	0.562µM	?	1.26µM	3.98µM	4.61µM	-
CCOC(=O)c1ccc(NC(=O)CSc2nc3sc(C(=O)O)c(C)c3c(=O)[nH]2)cc1	?	16.9µM	-	-	-	-
O=C(Nc1ccc2c(c1)OCCO2)C(=S)NCc1ccccc1	-	6µM	-	?	-	-
COc1ccc(CCCC(=O)Nc2ccccc2F)cc1	?	13.5µM	-	-	?	-
COc1ccc(COC(=O)Oc2ccc(CNC(C)=O)cc2OC)c([N+](=O)[O-])c1	-	13µM	-	.	-	.
CCCN1CCC(=O)N([C@H](CSc2ccccc2)c2ccccc2)CC1	?	?	?	.	-	.
Clc1ccc(-n2ncc3c(NCc4cccs4)ncnc32)cc1	-	-	-	-	-	-
COc1ccc(Nc2nc(N)nc(CSC(=S)N3CCOCC3)n2)cc1	?	?	?	?	?	-
CC(=O)Nc1ccc(S(=O)(=O)NC2=NCN(C(C)C)CN2)cc1	.	-	.	-	.	.
COCCCn1c(=O)c2sccc2n2c(CCCC(=O)Nc3cc(C)cc(C)c3)nnc12	.	-	.	.	.	.
COC(=O)c1sccc1N/N=C/c1cccc(Oc2ccccc2)c1	2.2µM	1.9µM	3.2µM	?	2.3µM	?
COc1nc(C)ccc1-c1noc(-c2ccccn2)n1	0.562µM	6.01µM	1.26µM	8.91µM	1.16µM	-
COc1cccc(/C=N/NC(=O)c2cc3c(OC)c(OC)ccc3[nH]2)c1OC	-	11µM	-	?	-	-
Cc1cc(C(=O)Nc2ccc([N+](=O)[O-])cn2)cs1	3.5µM	11µM	2.5µM	.	9.2µM	.
COc1cc(C(=O)Nc2ccc3nc(SCc4ccccc4)sc3c2)cc(OC)c1OC	.	-	.	.	.	.
O=C(NNC(=O)c1ccc(O)cc1O)c1ccc(Cl)cc1	-	?	-	-	?	-
O=C(Nc1ccc2oc(-c3ccccc3)nc2c1)C1CCCO1 (stereo not given)	2.82µM	7.57µM	2.24µM	11.2µM	18.4µM	-
COc1ccc(NC(=O)c2ccc3c(=O)n4c(nc3c2)CCCCC4)cc1	-	27µM	-	.	-	.
SMILES	Rab9 prom act	FLuc counter	NPC1 promoter act	SMN2 splice up	ELG1 genotoxic	KinaseGlo FLuc
Cc1cc(C)n(C(=O)COc2ccc([N+](=O)[O-])cc2)n1	-	-	-	-	-	-
CCn1c(-c2cc(-c3ccc(OC(C)C)cc3)nc3ccccc23)n[nH]c1=S	?	0.6µM	?	-	-	-
O=C(NNC(=O)c1ccccc1OCc1ccccc1)c1ccccc1O	-	19µM	-	.	-	.
O=C(Nc1nnc(-c2ccccc2F)s1)C1CCCO1 (stereo not given)	2.51µM	15.1µM	3.55µM	5.01µM	?	-
CCc1ccc(CN(C)Cc2nc(-c3cccc(Cl)c3)no2)nc1	-	-	-	-	-	-
Cc1cc(N2CCCCC2)nc2ccc(NC(=O)/C=C/c3ccccc3OC(C)C)cc12	.	-	.	-	.	.
CN(C)/C=N/c1ncnc2c1cnn2-c1ccc(C(F)(F)F)cn1	?	10.7µM	2.51µM	14.1µM	?	-
COc1ccc(-n2c(=O)c3c4c(sc3n(Cc3cc(=O)n5c(C)cccc5n3)c2=O)CCC4)c(OC)c1	.	-	.	-	.	.
Cc1ccc(Nc2nc3ccccc3[nH]2)nc1	2.8µM	13µM	2.8µM	11µM	?	-
CC(C)(C)n1ncc2c(=O)n(CC(=O)OCc3ccccc3)cnc21	1.4µM	0.085µM	?	-	?	?
CCOc1nc(-c2ccccc2)ccc1-c1noc(-c2ccncc2)n1	-	-	-	-	-	-
O=[N+]([O-])c1cccc(/C=N/N2CCN(c3ccccn3)CC2)c1	3.2µM	?	?	.	-	.
O=[N+]([O-])c1cc(-c2ccc(C(=S)N3CCOCC3)o2)ccc1Cl	-	15µM	-	-	-	-
CCOc1ccc(C2CC(=O)c3c([nH]c(C(=O)OCCOc4ccccc4)c3C)C2)cc1 (stereo not given)	.	-	.	-	.	.
COc1ccc(-c2ccc(CCC(=O)O)n2CC(=O)Nc2cccc(Cl)c2C)cc1	.	?	.	-	.	.
CCOc1cc(N2CCOCC2)c(OCC)cc1NC(=O)COC(=O)COc1ccc(C#N)cc1	-	-	-	.	-	.
COc1ccc(OC)c(/C=C/c2ccc3cccc(O)c3n2)c1	-	13µM	-	.	?	.
Cc1cc(C)c(C(=O)CSc2nnc(C)c(=O)[nH]2)cc1C	-	?	-	-	-	-
CCCCCn1c(CCCNC(=O)c2ccccc2)nc2ccccc21	.	-	.	-	.	.
COc1ccc(C(=O)/C=C/c2ccc(C)cc2)c(OC(=O)c2ccc([N+](=O)[O-])cc2)c1	-	6.7µM	-	-	-	-
Cn1nnnc1SCCCNCc1cc(Br)ccc1OCc1ccccc1F	.	-	.	.	.	.
CC1CCN(S(=O)(=O)c2ccc3c(ccc(=O)n3CC(=O)NCc3ccc(Cl)cc3)c2)CC1	.	-	.	.	.	.
COc1cc(/C=c2\sc3nc(-c4ccncc4)nn3c2=O)ccc1OC(C)=O	-	2.69µM	-	-	-	-
O=C(Nc1ccc2nc(SCC(=O)N3CCCC3)sc2c1)c1cccc(F)c1	.	-	.	.	.	.
CCOC(=O)C1CCN(c2nc(-c3ccc(Br)cc3)cs2)CC1	.	-	.	.	.	.
SMILES	Rab9 prom act	FLuc counter	NPC1 promoter act	SMN2 splice up	ELG1 genotoxic	KinaseGlo FLuc
CC(NC(=O)Cc1ccc(NS(=O)(=O)c2cccc(C(F)(F)F)c2)cc1)c1ccccn1 (stereo not given)	-	-	-	.	-	.
O=C(Nc1ccccc1)Nc1nc(-c2ccc(F)cc2)cs1	-	-	-	-	-	-
COc1ccc(S(=O)(=O)NCC(c2ccco2)N2CCN(c3ccccc3F)CC2)cc1C (stereo not given)	.	-	.	.	.	.
O=C(Nc1ccc(-c2nc3cc(Cl)ccc3o2)cc1)c1cc(Br)ccc1Cl	.	?	.	-	.	.
COc1ccc(N/C(C)=C/C(=O)c2ccccc2)cc1	2.8µM	3µM	?	13µM	?	-
CCCCOc1ccccc1NC(=O)CC1Sc2ccccc2NC1=O (stereo not given)	.	-	.	-	.	.
